High-throughput results: PubChem BioAssay, National Center for Advancing Translational Sciences (NCATS)
IL-1B inflam inh – inflammasome signaling inhibition, IL-1 beta readout; THP-1 LPS/ATP IL-1B secretion, AlphaLISA, 16 h; active compounds read low; actives 4.7% (n = 360,000); activity change, % at 57.5 µM; AID 743279; in the data active = activity change below about -50%; inconclusive = mostly about -30% to -49%
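Secreted IL-1B measured by AlphaLISA bead assay after 16 h compound exposure of THP-1 cells; compounds (final up to 57.5 uM) added 1 h before LPS (250 ng/mL) and ATP (1.25 mM) stimulation; lower signal means less secretion.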
DT40 TDP1 CPT – DT40-hTDP1 cell growth loss with CPT; AID 686979; chicken DT40 Tdp1-/-;hTDP1 cells + 20 nM CPT, ATP luminescence, 48 h; Potency, µM (top dose mostly 46.2 µM), for the others: top-dose activity change, negative = growth inhibition, usual class: inhibitors; actives 12% (n = 420,000); also: potency is read from the fitted curve at half-maximal effect; nearly all actives have a fitted effect of over 55% in size
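Chicken DT40 Tdp1-/- cells stably complemented with human TDP1 were seeded at 400 cells/well in medium containing 20 nM camptothecin, exposed to pin-transferred compounds, and grown at 37 °C for at least 48 hr. Viability was read as ATP luminescence.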
HT1080-NT tox – kills 2HG-producing HT-1080-NT fibrosarcoma cells | HT-1080-NT fibrosarcoma viability, CellTiter-Glo ATP luminescence, 48 h | Potency, µM (highest dose often 46.1 µM), without a hit: at the highest dose activity, negative = less viability, usual class: cytotoxic | actives 1.6% (n = 360,000) | AID 686970;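 also: NT is the 2HG producing partner of a matched IDH1 knockdown line; potency is read from the fitted curve at half-maximal effect; 0% = DMSO-treated cells and -100% = media-only wells without cells; nearly all actives have a fitted effect of over 55% in size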
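Viability of the 2HG-overproducing fibrosarcoma line after 48 hours of compound exposure at 37 degrees C was determined by luminescence with CellTiter-Glo, and concentration-effect curves were then fitted and categorized.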
HT1080 IDH1KD tx – HT-1080 IDH1 knockdown cell toxicity (counter line); HT-1080 IDH1 knockdown viability, ATP luminescence, 48 h; Potency, µM (highest dose often 46.1 µM), without a hit: top-dose activity, negative = toxicity, most hits filed as cytotoxic; actives 2% (n = 360,000);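 also: potency is read from the fitted curve at half-maximal effect; 0% = DMSO wells and -100% = cell-free medium wells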
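% activity derives from luminescence (CellTiter-Glo), normalised to DMSO and no-cell wells. HT-1080-IDH1KD cells, 750/well, had 48 h compound exposure at 37 °C.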
ELG1 DNA repair – ELG1-dependent DNA repair inhibition; HEK293T ELG1-luciferase reporter, luminescence, 16 h; DNA damage induced by 5-fluorouridine; Potency, µM (series often up to 46.1 µM), without a hit: at the top dose activity change, negative = inhibition, hits mostly inhibitors; actives 2.3% (n = 330,000); AID 504467; also: potency is read from the fitted curve at half-maximal effect; nearly all actives have a fitted effect of over 55% in size
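DMSO vehicle served as the neutral condition. Each well held 2,000 cells given 5-fluorouridine plus compound; after 16 hr at 37 °C/5% CO2, ONE-Glo was added and luciferase measured 30 min later.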
TDP1 cell noCPT – qHTS for Inhibitors of human tyrosyl-DNA phosphodiesterase 1 (TDP1): qHTS in cells in absence of CPT. DT40 Tdp1-/- hTDP1 cells, no CPT, ATP luminescence, 48 h. Potency, µM (top dose mostly 46.2 µM), for inactives: top-dose activity change, negative = growth inhibition, hits mostly inhibitors. actives 15% (n = 420,000); also: potency is read from the fitted curve at half-maximal effect; nearly all actives have a fitted effect of over 55% in size
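Growth of hTDP1-complemented DT40 Tdp1-knockout cells is measured by ATP luminescence after at least 48 hr compound exposure at 37 °C, with DMSO substituting for the 20 nM CPT used in the parallel screen.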
The depositor's hits bear a star; u = inconclusive; x = no result shown. An excerpt weighted towards active compounds, which were near 19% of everything screened. Unless noted, calls follow the shape of the dose curve; as a rule, active = well fitted curve in the direction sought with a large enough effect; inconclusive = small, poorly fitted or top-dose-only effect, or another doubt; inactive = no such curve, though single readings can be large; an effect the other way counts as inactive or inconclusive. Unless noted, % is scaled to controls: 0 for no effect and ±100 for the full control effect.

SMILES	IL-1B inflam inh	DT40 TDP1 CPT	HT1080-NT tox	HT1080 IDH1KD tx	ELG1 DNA repair	TDP1 cell noCPT
Cc1cccc(NC(=O)COc2ccc(-c3nn(C)c(=O)c4ccccc34)cc2)c1	-52*	12µM*	0%	-21%	15µM*	16µM*
Cc1ccc(CNC(=O)CS(=O)(=O)c2cn(CC(=O)N3CCOCC3)c3ccccc23)cc1	21	0%	2%	0%	-30%	2%
Cc1ccccc1OCC(=O)Nc1ccc(-c2nc3cc(Cl)cc(Cl)c3o2)cc1	x	-9%	x	x	x	-13%
O=C(NCCCc1nc2ccccc2n1Cc1ccc(Cl)cc1)C1CCCCC1	x	16µM*	x	x	x	21µM*
CCCCN(CC)CCNC(=O)c1cc2c(=O)[nH]c3ccccc3c2s1	x	u	0%	0%	7%	u
O=C(Nc1cccnc1)c1cccc(-c2cc3ccccc3oc2=O)c1	20	34%	11%	11%	u	-7%
CCN(CC)S(=O)(=O)c1cccc(C(=O)OCC(=O)C23CC4CC(CC(C4)C2)C3)c1	-6	u	2%	1%	u	23µM*
CC1CC(C)CN(C(=O)COC(=O)c2ccc3c(c2)OCO3)C1 (stereo not drawn)	-5	-4%	2%	0%	u	-10%
COc1ccccc1N1CCN(C(=O)CSc2nnc3n2C(C)(C)Cc2ccccc2-3)CC1	-28	13µM*	u	-4%	9.2µM*	15µM*
C=CCN(C1CCCCC1)S(=O)(=O)c1ccc2c(c1)oc(=O)n2C	15	8.2µM*	-4%	0%	7%	u
CC(C)Cc1nnc(NC(=O)C2CCCC2)s1	4	2%	-3%	4%	u	-33%
Cc1ccc(C)c(NS(=O)(=O)c2ccc3c4c(cccc24)C(=O)N3)c1	x	u	x	x	x	15µM*
COc1ccc(/C=N/NC(=O)c2ccccc2F)cc1CN1CCN(c2ccc(F)cc2)CC1	-3	-27%	-10%	0%	u	u
Cc1ccc(/C=C/C(=O)c2ccccc2)cc1	-67*	u	x	x	u	u
CCOc1ccc(C(=O)c2cn(CC(=O)Nc3ccc(C)c(Cl)c3)c3ccc(OCC)cc3c2=O)cc1	x	11%	x	x	x	-2%
COc1ccc(-c2nc(SCC(=O)N3CCC(C)CC3)n[nH]2)cc1	x	u	x	x	x	-19%
CC1(C)CN(C2CCCCC2)C(=O)[C@H]1CC(=O)Nc1ccc(Br)cc1	-28	u	17%	17%	x	18µM*
C=CCNc1nc(Nc2ccc(OC)cc2OC)nc(OCC)n1	6	16µM*	-6%	-18%	u	u
COc1ccc(-c2csc(NC(=O)Cc3ccccc3)n2)cc1OC	2	u	3%	0%	6%	1.6µM*
Cc1ccccc1S(=O)(=O)N1C[C@H]2CON(C)[C@H]2C[C@H]1c1cccc(Br)c1	2	-20%	3%	3%	x	u
O=C(NCCOc1cccnc1)C1CCC(=O)N(Cc2ccccc2F)C1 (stereo not drawn)	3	0%	u	12%	-10%	31%
CCS(=O)(=O)N1CC(=O)N(c2cc(C)ccc2C)C(C)(C(=O)NC2CCCCC2)C1 (stereo not drawn)	x	-19%	x	x	x	-2%
O=C(c1ccncc1)c1ccc(NC(=O)c2cccs2)cc1	18	2%	17%	0%	u	-5%
CCC(=O)N1CCc2nc(-c3ccccc3)sc2C1	u	-4%	21%	13%	u	2%
COc1ccc2[nH]c(C)c(CCN(Cc3cccs3)C(=S)Nc3ccccc3)c2c1	-50*	u	-2%	-11%	u	u
SMILES	IL-1B inflam inh	DT40 TDP1 CPT	HT1080-NT tox	HT1080 IDH1KD tx	ELG1 DNA repair	TDP1 cell noCPT
COc1ccc(C)cc1NC(=O)N1CCN(c2nnc(C)c3c(C)n(-c4ccccc4)nc23)CC1	x	-2%	x	x	x	-17%
C=CCOC(=O)C1=C(C)NC(C)=C(C(=O)OCC=C)C1/C=C/c1ccccc1	-69*	u	u	18µM*	u	u
CCOc1ccc(CN(C)C(=O)CCc2ccc(S(=O)(=O)N3CCCCCC3)cc2)cc1	u	-87%	-11%	-19%	7.9µM*	-102%
COc1cnc(-c2ccccn2)nc1Oc1ccccc1Cl	2	u	14%	1%	u	u
Cc1cccc(C)c1OCc1nc2ccccc2c(=O)n1/N=C/c1ccc(OCC(=O)O)cc1	6	-26%	-8%	-3%	2%	u
O=C(c1cnccn1)N1CCC[C@@]2(CCN(c3ccncc3)C2)C1	x	14%	x	x	x	-4%
O=C(CCN1C(=O)/C(=C/c2ccccc2Cl)SC1=S)NC1C=CS(=O)(=O)C1 (stereo not drawn)	-63*	18µM*	-4%	-1%	0%	23µM*
O=C(c1cc(-c2ccc(Cl)c(Cl)c2)on1)N1CCCCCC1	-8	u	1%	4%	u	-28%
CCCCn1c(N)c(N(CCOC)C(=O)c2c(-c3ccccc3)noc2C)c(=O)[nH]c1=O	5	-14%	-5%	0%	-4%	-21%
CCC(=O)NC(c1ccc(OC)cc1)c1cc(Cl)c2cccnc2c1O (stereo not drawn)	40	5.8µM*	-26%	u	-6%	6.5µM*
O=C(Nc1nnc(SCc2ccc(F)cc2)s1)c1ccccn1	0	2.6µM*	u	u	u	5.2µM*
CCSc1nc2ccccc2n1C(=O)/C=C/c1ccc(OC)c(OC)c1	-103*	4.1µM*	8.2µM*	5.8µM*	u	3.3µM*
COc1cccc(OC)c1C(=O)NC(=S)Nc1ccc2c(c1)OCCO2	-14	-2%	-4%	-2%	u	u
O=[N+]([O-])c1ccc(N2CCN(C(=S)NCc3ccc(Cl)cc3)CC2)cc1	x	5.8µM*	u	u	15µM*	3.7µM*
CCOc1ccccc1NC(=O)CCSc1nc2n[nH]c(C)c2c(=N)n1-c1ccccc1Cl	45	u	u	u	3.2µM*	u
COc1ccccc1C(=O)NCC(=O)OC(C)C(=O)N1CCOCC1 (stereo not drawn)	-8	6%	9%	15%	19%	-4%
COc1ccc(-c2cnc(C)o2)cc1S(=O)(=O)Nc1ccc(NC(C)=O)cc1	x	-3%	x	x	x	-6%
CC1CN(CCOCCSc2ccc(Cl)cc2)CC(C)O1 (stereo not drawn)	0	-21%	-2%	-1%	-7%	u
